# Compound activity (PubChem)
# BAZ2B block: blocks human BAZ2B | AID 504333 | AlphaScreen BAZ2B-H3K14Ac peptide displacement | Q9UIF8 | Potency, µM (highest dose often 114 µM), for inactives: at the top dose activity change, negative = inhibition, most hits filed as inhibitors | 4.4% of 360,000 active; note: % is set by controls: 0 for no effect and ±100 for the full control effect; nearly all actives have a fitted effect of over 60% in size
#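 AlphaScreen displacement of biotin-H3(5-23)K14Ac peptide (50 nM final) from BAZ2B (50 nM final) in PBS pH 7.4, 0.01% Tween-20; complex preformed 30 min RT, then compounds (top 110 uM) 30 min RT, beads 20 min dark.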
# HP1b chromo inh: HP1-beta chromodomain-methylated histone interaction inhibition; P83916; AID 540317; AlphaScreen HP1-beta / biotin-H3K9me3 peptide binding; Potency, µM (series often up to 114 µM), inactives show at the highest dose activity change, negative = inhibition, usual class: inhibitors; 0.56% of 390,000 active; note: nearly all actives have a fitted effect of over 70% in size
#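 AlphaScreen: HP1-beta (50 nM) preformed 30 min with biotin-H3(1-18)K9me3 peptide (50 nM) in PBS pH 7.4, 0.01% Tween-20. Compound added for 30 min at RT, then streptavidin donor/nickel chelate acceptor beads (10 ug/mL) for 30 min.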
# JMJD2A Tudor inh: blocks the human JMJD2A Tudor domain. O75164. AlphaScreen JMJD2A-Tudor / H3K4me3 peptide binding. Potency, µM (doses to about 114 µM), without a hit: at the top dose activity change, negative = inhibition, actives largely listed as inhibitors. 4.4% of 390,000 active; note: % is set by controls: 0 for no effect and ±100 for the full control effect; nearly all actives have a fitted effect of over 50% in size
# Target sequence (O75164 whole entry, looked up, the tested form may be a part): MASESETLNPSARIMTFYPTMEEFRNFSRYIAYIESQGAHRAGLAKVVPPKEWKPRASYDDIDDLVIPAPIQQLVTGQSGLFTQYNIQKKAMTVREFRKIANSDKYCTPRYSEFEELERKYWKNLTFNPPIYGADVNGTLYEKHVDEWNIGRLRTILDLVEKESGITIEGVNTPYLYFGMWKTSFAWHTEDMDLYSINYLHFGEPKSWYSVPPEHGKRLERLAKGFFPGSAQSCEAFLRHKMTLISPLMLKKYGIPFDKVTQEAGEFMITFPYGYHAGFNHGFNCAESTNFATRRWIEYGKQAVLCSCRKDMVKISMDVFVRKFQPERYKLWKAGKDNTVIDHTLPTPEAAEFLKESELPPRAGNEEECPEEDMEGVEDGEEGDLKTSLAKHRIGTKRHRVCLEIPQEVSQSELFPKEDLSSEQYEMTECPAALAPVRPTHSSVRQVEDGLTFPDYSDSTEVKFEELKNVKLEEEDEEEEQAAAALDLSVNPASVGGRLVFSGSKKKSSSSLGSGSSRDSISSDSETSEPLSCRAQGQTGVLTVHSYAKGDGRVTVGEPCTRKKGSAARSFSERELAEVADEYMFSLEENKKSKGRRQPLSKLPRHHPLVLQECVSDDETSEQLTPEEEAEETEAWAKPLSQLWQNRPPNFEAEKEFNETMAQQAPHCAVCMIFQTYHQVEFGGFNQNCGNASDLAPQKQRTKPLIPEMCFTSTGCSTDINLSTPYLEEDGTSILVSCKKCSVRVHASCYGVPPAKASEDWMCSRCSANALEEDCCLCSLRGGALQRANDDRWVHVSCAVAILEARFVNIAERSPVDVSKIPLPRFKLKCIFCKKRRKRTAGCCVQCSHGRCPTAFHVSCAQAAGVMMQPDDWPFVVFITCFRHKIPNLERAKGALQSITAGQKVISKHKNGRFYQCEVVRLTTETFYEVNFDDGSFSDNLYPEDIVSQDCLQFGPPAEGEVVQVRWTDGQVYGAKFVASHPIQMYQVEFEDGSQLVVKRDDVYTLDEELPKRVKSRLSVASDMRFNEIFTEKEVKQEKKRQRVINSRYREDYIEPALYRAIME
# Sfp PPTase inh: inhibitors of Bacillus subtilis Sfp phosphopantetheinyl transferase | Q9F4F7 | Potency, µM, inactives show largest response in the series, negative = inhibition, usual class: inhibitors | Biochemical Sfp PPTase activity, qHTS | AID 1490 | 3.5% of 310,000 active;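 note: the enzyme is Sfp with the accession as filed and its product quenches rhodamine fluorescence; 0% = enzyme reaction without inhibitor and -100% = no enzyme wells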
#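 After 15 min at room temperature with compound, 15 nM Sfp received 5 uM rhodamine-CoA plus 12.5 uM BHQ-2-ybbR (50 mM Hepes pH 7.6, 10 mM MgCl2). Rate came from the fluorescence difference over 30 min, ex 525/em 598 nm.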
# G9a inh: G9a (human) methyltransferase inhibition. Q96KQ7. G9a H3K9 monomethylation, AlphaScreen, 2 h. Potency, µM (series often up to 102 µM), without a hit: top-dose activity, negative = inhibition, hits mostly inhibitors. 8.8% of 350,000 active. AID 504332; note: % is set by controls: 0 for no effect and ±100 for the full control effect; nearly all actives have a fitted effect of over 75% in size
#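 Readings reflect AlphaScreen signal from monomethyl-H3K9 antibody detection. HMT at 20 nM; substrate b-H3K9 500 nM; cofactor SAM 20 uM; 2 h RT reaction; compounds tested as titrations in qHTS with 15 min preincubation.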
# TDP1 block: TDP1 (human) enzyme inhibition; recombinant TDP1, AlphaScreen DNA substrate cleavage; Potency, µM (doses to about 130 µM), for the others: top-dose activity change, negative = inhibition, hits mostly inhibitors; 0.28% of 350,000 active; AID 485290; note: % is set by controls: 0 for no effect and ±100 for the full control effect; nearly all actives have a fitted effect of over 40% in size
#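 Signal: AlphaScreen proximity between streptavidin donor and anti-FITC acceptor beads on intact substrate. Reaction: Tdp1 1 nM, substrate 15 nM final, 5 min RT after 15 min compound preincubation.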
# Numbers without * were called inactive; u = inconclusive; x = no result given; ! = not active in a repeat; [ ] = dose if it differs, or a comment. A selection: hits, their analogues and other compounds. The true share with any hit is near 12%. Calls come from the whole dose curve; as a rule, active = well fitted curve in the direction sought with a large enough effect; inconclusive = small, poorly fitted or top-dose-only effect, or another doubt; inactive = no such curve, though single readings can be large; an effect the other way counts as inactive or inconclusive. Potency is the fitted concentration of half-maximal effect.
SMILES,BAZ2B block,HP1b chromo inh,JMJD2A Tudor inh,Sfp PPTase inh,G9a inh,TDP1 block
C[C@@H](N)Cc1cnc[nH]1,x,-1%,u,-3%,u,7%[56.1 µM]
COC(=O)C1=C(c2ccc3ccccc3c2)C[C@@H]2CC[C@H]1N2C,-5%,18%,-20%,x,21%[0.501 µM],0%
CCCCCCCCCCCCCCCC[N+](C)(C)C,6%,52%,-1%,45µM*!,8.9µM*!,9%
COC(=O)C[C@@](O)(CCC(C)(C)O)C(=O)O[C@@H]1C(OC)=C[C@]23CCCN2CCc2cc4c(cc2[C@@H]13)OCO4,x,x,x,7%,x,4%
O=C1NC(=O)N(Cc2ccco2)C(=O)/C1=C/c1cccn1CCOc1ccccc1Cl,45µM*,25%,-25%,-10%,u,0%
C[C@H]1C[C@H](C)C(=O)[C@@H]([C@H](O)CC2CC(=O)NC(=O)C2)C1,x,x,x,17%,x,-9%[56.1 µM]
CC1=NN(c2ccccc2)C(=O)C1/C=C1/C(=O)NC(=O)N(c2cc(C)cc(C)c2)C1=O (stereo unspecified),u,-2%,u,3%,u,7%
CN[C@H](CC(C)C)C(=O)N[C@H]1C(=O)N[C@@H](CC(N)=O)C(=O)N[C@H]2C(=O)N[C@H]3C(=O)N[C@H](C(=O)N[C@H](C(=O)O)c4cc(O)cc(O)c4-c4cc3ccc4O)[C@H](O)c3ccc(c(Cl)c3)Oc3cc2cc(c3O[C@@H]2O[C@H](CO)[C@@H](O)[C@H](O)[C@H]2O[C@H]2C[C@](C)(N)[C@H](O)[C@H](C)O2)Oc2ccc(cc2Cl)[C@H]1O,x,x,x,x,38%[12.7 µM],6%[56.1 µM]
CCCCC(=O)C1C(=O)NC(=O)NC1=O,-30%,21%,56µM*,-7%,-11%[59 µM],-3%
CN1c2ccc([N+](=O)[O-])cc2CC2(C(=O)NC(=O)N(c3ccccc3)C2=O)C1c1ccccc1 (stereo unspecified),-36%,-8%,-35%,30%,-10%[59 µM],1%
Cc1cccc(C(=O)Nc2ccc3c(c2)CC2(C(=O)N(C)C(=O)N(C)C2=O)C2CCCN32)c1 (stereo unspecified),-16%,39%,-21%,-23%,28µM*,4%
O=C1NC(=S)NC(=O)C1c1ccccc1,x,u,50µM*,x,x,x
O=C(COc1ccccc1)N1CCN(Cc2c[nH]c3ccccc23)CC1,x,-18%,7.9µM*,1%,13µM*,-6%
COc1ccccc1C1Nc2ccccc2-n2c(-c3ccccc3)c3c(=O)n(C)c(=O)n(C)c3c21 (stereo unspecified),-23%,50%,-26%,x,u,6%
CC1C(=O)OC2C1CC[C@@]1(C)C=CC(=O)[C@@]3(C)O[C@@]213 (stereo partly specified),x,x,x,6%,u,11%[56.1 µM]
Cc1ccc2c(c1)CC1(CN2C)C(=O)NC(=O)N(c2ccc(C)c(C)c2)C1=O (stereo unspecified),-23%,34%,-16%,-8%,8.9µM*,3%
O=c1[nH]c(=O)n(Cc2ccccc2)c(O)c1/C=C1\C=Nc2ccccc21,-16%,52%,-32%,u,-45%,-10%
N#CCCN,x,x,x,x,-17%[59 µM],x
c1cc(CNCCc2ccc3c(c2)OCO3)ccn1,56µM*,u,8.9µM*,-10%,23%[0.501 µM],x
CCCCn1c(-c2ccoc2C)n[nH]c1=S,2%,9%,7.9µM*,-4%,4µM*,7%
O=C1NC(=O)C(=Cc2ccccc2Oc2ccc(F)cc2)C(=O)N1,16%,42%,-2%,45µM*,10µM*,x
CN(C)[C@@H]1C(=O)C(C(N)=O)=C(O)[C@@]2(O)C(=O)C3=C(O)c4c(O)cccc4[C@@](C)(O)C3[C@H](O)C12 (stereo partly specified),6.3µM*,14µM*!,3.2µM*,x,4.5µM*,x
COc1cc(C2c3cc4c(cc3CC3COC(=O)C32)OCO4)cc(OC)c1O (stereo unspecified),x,11%,89µM*,x,x,x
CC[N+](C)(C)c1cccc(O)c1,5%,36%,-1%,8%,-12%[59 µM],3%
CCCCN1C(=O)/C(=C\c2ccco2)C(=O)N(CCc2ccccc2)C1=O,35µM*,u,u,u,32µM*,11%
COC(=O)c1c(Sc2ccccc2)c2ccccc2n1C,30%,68%,81%,0%,24%[0.501 µM],x
COc1ccc2c(c1)/C(=C/c1cnc[nH]1)C(=O)N2,50µM*,9%,-30%,2%,30%[59 µM],13%
